# From PubChem BioAssay (EPA / NIEHS)
# Results filed as inconclusive are left out. The source made the active and inactive calls. How the source made its calls, unless noted: active means hit-call score of the fitted dose curve at least 0.9, where 1 is the maximum; inconclusive means response in the unintended direction; inactive means score below 0.9.
# Tests used:
# [1] = ATG_TCF_b_cat_CIS: Attagene CIS-FACTORIAL HepG2 Assay for human T-Cell-Factor with beta-catenin (TCF/b-cat) (AID 2282965; active means hit-call score of the fitted dose curve at least 0.9, where 1 is the maximum; inactive means score below 0.9); conditions: HepG2 TCF/beta-catenin cis-reporter transcription, actives raise or lower the signal
# Procedure, shortened: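 HepG2 cells transiently transfected with multiple cis-promoter-regulated reporter transcription units, so endogenous transcription factor activity is measured. Reporter mRNA read 24 hours after dosing by RT-PCR, fluorescent labelling and capillary electrophoresis; bidirectional fitting against DMSO.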
# [2] = ATG_TAL_CIS: Attagene CIS-FACTORIAL HepG2 Assay for human TAL Basal Promoter (AID 2282966; active means hit-call score of the fitted dose curve at least 0.9, where 1 is the maximum; inactive means score below 0.9;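 further: background control endpoint measuring basal TAL promoter reporter mRNA not a specific factor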); conditions: HepG2 Attagene cis-factorial TAL promoter reporter; actives raise or lower the signal
# Procedure, shortened: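 Transiently transfected HepG2 (cis-regulated reporter units), 24 h treatment, mRNA read by fluorescent CE after RT-PCR; bidirectional fit, DMSO baseline.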
# [3] = ATG_TGFb_CIS: Attagene CIS-FACTORIAL HepG2 Assay for human Transforming Growth Factor (TGF) (AID 2282967; active means hit-call score of the fitted dose curve at least 0.9, where 1 is the maximum; inactive means score below 0.9); conditions: HepG2 Attagene CIS TGFb reporter, mRNA transcription; actives raise or lower the signal
# Procedure, shortened: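 Cells were dosed for 24 hours, after which total RNA was reverse-transcribed and reporter sequences amplified, labeled and sized by capillary electrophoresis. Activity was fitted in both directions against DMSO.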
# [4] = ATG_VDRE_CIS: Attagene CIS-FACTORIAL HepG2 Assay for human Vitamin D Receptor Element (VDRE) (AID 2282968; active means hit-call score of the fitted dose curve at least 0.9, where 1 is the maximum; inactive means score below 0.9); conditions: HepG2 VDRE cis-reporter transcription, actives raise or lower the signal
# Procedure, shortened: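 Transfected HepG2 reporter cells, chemical treatment 24 h. RNA isolated, cDNA amplified with reporter-specific primers, products analysed by capillary electrophoresis. Endpoint fitted in both directions versus DMSO.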
# [5] = target: Nuclear receptor subfamily 1 group I member 3 (Homo sapiens) (UniProt Q14994); assay: ATG_CAR_TRANS: Attagene TRANS-FACTORIAL HepG2 Assay for human Constitutive Androstane Receptor (CAR) (AID 2282969); conditions: HepG2 Attagene TRANS-FACTORIAL CAR reporter;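 further: activators raise reporter mRNA above DMSO so AC50 marks induction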
# Procedure, shortened: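 Steps: transient transfection of HepG2 with multiple GAL4-UAS reporter units; 24 h compound incubation; RNA isolation, RT-PCR, 6-FAM primer extension, HpaI digest; capillary electrophoresis. Gain-of-signal relative to DMSO negative control.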
# [6] = target: Estrogen receptor (Homo sapiens) (UniProt P03372); assay: ATG_ERa_TRANS: Attagene TRANS-FACTORIAL HepG2 Assay for human Estrogen Receptor alpha (ERa) (AID 2282970); conditions: HepG2 Attagene TRANS ERa GAL4 reporter, mRNA
# Procedure, shortened: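 One of 30 multiplexed endpoints from a HepG2 TRANS system, this one reports ERa-Gal4-driven reporter mRNA. Transcripts were quantified 24 hours post-dosing by fluorescent RT-PCR and capillary electrophoresis, with activity scored as induction over DMSO.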
# [7] = target: X-box-binding protein 1 (Homo sapiens) (UniProt P17861); assay: ATG_Xbp1_CIS: Attagene CIS-FACTORIAL HepG2 Assay for human X-box Binding Protein 1 (XBP1) (AID 2282972; active means hit-call score of the fitted dose curve at least 0.9, where 1 is the maximum; inactive means score below 0.9); conditions: HepG2 XBP1 cis-element reporter, Attagene multiplex; actives raise or lower the signal
# Procedure, shortened: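 Reporter transcripts were quantified by RT-PCR with fluorescent primer extension and capillary electrophoresis after 24 h chemical exposure. Cells: transiently transfected HepG2 carrying cis-regulated reporter constructs; data fitted bidirectionally relative to DMSO.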
# [8] = ATG_M_19_TRANS: Attagene TRANS-FACTORIAL HepG2 Assay for M19 Transcription Factor (Internal Marker) (AID 2282974); conditions: HepG2 Attagene TRANS-FACTORIAL M19 internal marker reporter
# Procedure, shortened: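 Using RT-PCR and capillary electrophoresis, reporter mRNA from transiently transfected human HepG2 cells was quantified following 24 h exposure; activity was fitted in the positive direction against DMSO.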
# [9] = ATG_GAL4_TRANS: Attagene TRANS-FACTORIAL HepG2 Assay for GAL4 (Internal Marker) (AID 2282976); conditions: HepG2 Attagene TRANS GAL4 internal marker reporter
# Procedure, shortened: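 HepG2 cells transiently transfected with multiplexed GAL4-UAS reporter constructs were dosed for 24 h. Reporter mRNA was measured by RT-PCR, 6-FAM primer extension, HpaI digestion and capillary electrophoresis, and gain of signal was fitted relative to DMSO.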
# [10] = target: Bile acid receptor (Homo sapiens) (UniProt Q96RI1); assay: ATG_FXR_TRANS: Attagene TRANS-FACTORIAL HepG2 Assay for Farnesoid X Receptor (FXR) (AID 2282979); conditions: HepG2 Attagene TRANS FXR-GAL4 reporter transcription;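 further: hits raise reporter mRNA above DMSO so AC50 marks FXR activation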
# Procedure, shortened: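 HepG2 cells transiently transfected with reporter constructs in which a chimeric FXR-GAL4 protein drives a GAL4-UAS reporter; 24 h compound exposure. Reporter mRNA measured by RT-PCR, FAM labelling, HpaI digestion and capillary electrophoresis; gain-of-signal versus DMSO.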
# [11] = target: Oxysterols receptor LXR-alpha (Homo sapiens) (UniProt Q13133); assay: ATG_LXRa_TRANS: Attagene TRANS-FACTORIAL HepG2 Assay for human Liver X Receptor alpha (LXRa) (AID 2282980); conditions: HepG2 Attagene TRANS reporter, LXRa transactivation
# Procedure, shortened: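 HepG2 cells were transiently transfected with multiplexed reporter units driven by chimeric LXRa–GAL4 fusion proteins, then dosed for 24 h. Reporter mRNA was quantified by RT-PCR, fluorescent labelling and capillary electrophoresis; gain of signal fitted against DMSO baseline.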
# [12] = target: Hepatocyte nuclear factor 4-alpha (Homo sapiens) (UniProt P41235); assay: ATG_HNF4a_TRANS: Attagene TRANS-FACTORIAL HepG2 Assay for human Hepatocyte Nuclear Factor 4 alpha (HNF4a) (AID 2282982); conditions: HepG2 HNF4a transactivation reporter, mRNA readout
# Procedure, shortened: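 Using HepG2 liver cells transfected with GAL4-UAS reporter units, chemical-induced mRNA increases were assessed after 24 hours. Fluorescent RT-PCR fragments were separated by capillary electrophoresis and compared with DMSO negative controls.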
# [13] = ATG_M_32_TRANS: Attagene TRANS-FACTORIAL HepG2 Assay for M32 Transcription Factor (Internal Marker) (AID 2282984); conditions: HepG2 Attagene TRANS M32 internal marker reporter;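 further: transcript level of a background control reporter unit measured by RT-PCR and capillary electrophoresis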
# Procedure, shortened: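 Fluorescence-detected mRNA induction, HepG2 liver cells, 24 h after dosing. Multiple GAL4-UAS reporter units introduced by transient transfection; background-control endpoint analysed for gain of signal against DMSO.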
# [14] = target: Transcriptional activator Myb (Homo sapiens) (UniProt P10242); assay: ATG_Myb_CIS: Attagene CIS-FACTORIAL HepG2 Assay for human Myeloblastosis (Myb) Proto-Oncogene Transcription Factor (AID 2282986; active means hit-call score of the fitted dose curve at least 0.9, where 1 is the maximum; inactive means score below 0.9); conditions: HepG2 Attagene CIS-FACTORIAL Myb reporter transcription; actives raise or lower the signal
# Procedure, shortened: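 In this HepG2 transient-transfection format, cis-regulated reporter mRNA is quantified 24 h post-dosing by RT-PCR with capillary electrophoresis, fitted bidirectionally to DMSO baseline.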
# [15] = target: Glucocorticoid receptor (Homo sapiens) (UniProt P04150); assay: ATG_GR_TRANS: Attagene TRANS-FACTORIAL HepG2 Assay for human Glucocorticoid Receptor (GR) (AID 2282978); conditions: HepG2 Attagene TRANS GR reporter, mRNA transcription;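 further: activators score as hits since higher reporter transcript over DMSO is fitted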
# Procedure, shortened: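 Exogenous NR-GAL4 fusion activity was assessed through induced GAL4-UAS reporter transcripts in transfected human HepG2 cells, quantified after 24 h by RT-PCR and fluorescent capillary electrophoresis with DMSO as baseline.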
# [16] = target: Oxysterols receptor LXR-beta (Homo sapiens) (UniProt P55055); assay: ATG_LXRb_TRANS: Attagene TRANS-FACTORIAL HepG2 Assay for human Liver X Receptor beta (LXRb) (AID 2282981); conditions: HepG2 Attagene TRANS GAL4-LXRb reporter, mRNA
# Procedure, shortened: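 Liver-derived HepG2 cells transfected with Gal4-responsive reporters were dosed for 24 h. Activation was scored as rise in reporter mRNA, by RT-PCR and capillary electrophoresis, above DMSO baseline.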
# [17] = ATG_M_06_TRANS: Attagene TRANS-FACTORIAL HepG2 Assay for M06 Transcription Factor (Internal Marker) (AID 2282983); conditions: HepG2 Attagene TRANS M06 internal marker reporter;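 further: reporter transcript level by RT-PCR then capillary electrophoresis fluorescence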
# Procedure, shortened: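 In this multiplexed HepG2 system, compounds are incubated 24 h with cells carrying GAL4-UAS reporter units. Reporter RNA is amplified and resolved by capillary electrophoresis, and induction is scored against DMSO.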
# [18] = target: Steroid hormone receptor ERR1 (Homo sapiens) (UniProt P11474); assay: ATG_ERRa_TRANS: Attagene TRANS-FACTORIAL HepG2 Assay for human Estrogen-Related Receptor alpha (ERRa) (AID 2282971); conditions: HepG2 Attagene TRANS reporter, ERRa transactivation
# Procedure, shortened: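 HepG2 cells transiently transfected with multiplexed GAL4-UAS reporter units reading chimeric ERRa-Gal4 activity; 24 h compound exposure. Reporter mRNA measured by RT-PCR, 6-FAM labelling, HpaI digest and capillary electrophoresis; gain of signal fitted versus DMSO baseline.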
# [19] = target: Estrogen-related receptor gamma (Homo sapiens) (UniProt P62508); assay: ATG_ERRg_TRANS: Attagene TRANS-FACTORIAL HepG2 Assay for human Estrogen-Related Receptor gamma (ERRg) (AID 2282977); conditions: HepG2 Attagene TRANS reporter, ERRg transactivation;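 further: hits increase reporter signal over DMSO so potencies reflect activators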
# Procedure, shortened: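 Readout: fluorescent reporter-mRNA fragments resolved by capillary electrophoresis after RT-PCR and HpaI cut. Cells: transiently transfected HepG2 carrying GAL4-UAS reporters driven by exogenous NR-Gal4 chimeras, dosed 24 h. Activity fitted upward relative to DMSO baseline.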
# [20] = target: Nuclear receptor subfamily 4 group A member 2 (Homo sapiens) (UniProt P43354); assay: ATG_NURR1_TRANS: Attagene TRANS-FACTORIAL HepG2 Assay for human Nuclear Receptor Related Protein 1 (NURR1) (AID 2282985); conditions: HepG2 Attagene TRANS reporter, mRNA readout
# Procedure, shortened: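 Chimeric NR-Gal4 proteins were expressed in human HepG2 cells bearing GAL4-UAS reporter units, and induced reporter mRNA was quantified 24 h post-dosing by RT-PCR and capillary electrophoresis.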
# Chain of Nuclear receptor subfamily 1 group I member 3 (Homo sapiens) (Q14994 whole entry, looked up, the tested form may be a part): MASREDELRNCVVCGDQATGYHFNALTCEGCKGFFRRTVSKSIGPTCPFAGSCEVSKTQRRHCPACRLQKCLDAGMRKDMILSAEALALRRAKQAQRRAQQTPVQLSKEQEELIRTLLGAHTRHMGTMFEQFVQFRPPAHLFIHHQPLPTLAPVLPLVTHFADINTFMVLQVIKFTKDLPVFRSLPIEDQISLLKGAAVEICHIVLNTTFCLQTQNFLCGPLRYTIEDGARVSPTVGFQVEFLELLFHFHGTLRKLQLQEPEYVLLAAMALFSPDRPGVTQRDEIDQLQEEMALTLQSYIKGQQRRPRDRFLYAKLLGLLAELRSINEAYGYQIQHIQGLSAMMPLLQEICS
# Chain of Hepatocyte nuclear factor 4-alpha (Homo sapiens) (P41235 whole entry, looked up, the tested form may be a part): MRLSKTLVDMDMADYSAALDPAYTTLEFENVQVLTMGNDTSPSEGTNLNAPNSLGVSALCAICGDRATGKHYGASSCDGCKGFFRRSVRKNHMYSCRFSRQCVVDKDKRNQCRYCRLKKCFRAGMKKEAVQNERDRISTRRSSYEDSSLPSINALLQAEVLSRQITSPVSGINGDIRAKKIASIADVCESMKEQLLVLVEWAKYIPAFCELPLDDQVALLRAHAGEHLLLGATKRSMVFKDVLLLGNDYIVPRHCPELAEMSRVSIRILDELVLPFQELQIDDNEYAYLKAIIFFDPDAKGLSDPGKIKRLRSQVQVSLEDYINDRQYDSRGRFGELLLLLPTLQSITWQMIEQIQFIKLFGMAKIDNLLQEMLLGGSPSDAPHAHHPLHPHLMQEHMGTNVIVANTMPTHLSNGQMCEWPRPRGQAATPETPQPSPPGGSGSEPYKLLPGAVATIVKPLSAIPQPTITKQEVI
# Chain of Steroid hormone receptor ERR1 (Homo sapiens) (P11474 whole entry, looked up, the tested form may be a part): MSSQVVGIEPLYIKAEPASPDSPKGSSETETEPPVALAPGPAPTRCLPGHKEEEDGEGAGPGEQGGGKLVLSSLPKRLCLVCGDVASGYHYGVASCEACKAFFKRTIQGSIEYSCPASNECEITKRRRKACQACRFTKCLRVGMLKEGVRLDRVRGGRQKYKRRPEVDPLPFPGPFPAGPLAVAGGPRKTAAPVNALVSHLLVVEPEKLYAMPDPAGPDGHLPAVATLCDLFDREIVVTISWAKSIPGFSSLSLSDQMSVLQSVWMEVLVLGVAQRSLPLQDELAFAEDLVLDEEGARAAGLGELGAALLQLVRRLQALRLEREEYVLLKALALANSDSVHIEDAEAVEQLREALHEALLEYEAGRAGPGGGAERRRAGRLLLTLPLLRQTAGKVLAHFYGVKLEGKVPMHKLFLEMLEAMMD
# Chain of Estrogen receptor (Homo sapiens) (P03372 whole entry, looked up, the tested form may be a part): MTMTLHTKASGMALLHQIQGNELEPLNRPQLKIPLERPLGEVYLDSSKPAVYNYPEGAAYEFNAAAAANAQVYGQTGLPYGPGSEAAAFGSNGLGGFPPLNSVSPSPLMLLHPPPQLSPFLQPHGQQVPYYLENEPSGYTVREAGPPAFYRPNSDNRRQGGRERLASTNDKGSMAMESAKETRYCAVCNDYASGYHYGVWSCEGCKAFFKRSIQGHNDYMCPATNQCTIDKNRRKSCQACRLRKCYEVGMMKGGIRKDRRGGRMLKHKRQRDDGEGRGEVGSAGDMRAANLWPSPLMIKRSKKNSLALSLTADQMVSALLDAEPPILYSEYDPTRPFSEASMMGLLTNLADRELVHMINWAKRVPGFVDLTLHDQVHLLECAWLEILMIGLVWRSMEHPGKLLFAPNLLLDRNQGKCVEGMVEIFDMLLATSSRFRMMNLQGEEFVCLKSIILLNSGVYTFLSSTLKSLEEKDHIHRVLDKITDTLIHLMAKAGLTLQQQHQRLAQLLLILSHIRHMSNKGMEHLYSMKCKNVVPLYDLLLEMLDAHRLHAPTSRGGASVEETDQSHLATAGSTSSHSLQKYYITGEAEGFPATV
# Chain of Estrogen-related receptor gamma (Homo sapiens) (P62508 whole entry, looked up, the tested form may be a part): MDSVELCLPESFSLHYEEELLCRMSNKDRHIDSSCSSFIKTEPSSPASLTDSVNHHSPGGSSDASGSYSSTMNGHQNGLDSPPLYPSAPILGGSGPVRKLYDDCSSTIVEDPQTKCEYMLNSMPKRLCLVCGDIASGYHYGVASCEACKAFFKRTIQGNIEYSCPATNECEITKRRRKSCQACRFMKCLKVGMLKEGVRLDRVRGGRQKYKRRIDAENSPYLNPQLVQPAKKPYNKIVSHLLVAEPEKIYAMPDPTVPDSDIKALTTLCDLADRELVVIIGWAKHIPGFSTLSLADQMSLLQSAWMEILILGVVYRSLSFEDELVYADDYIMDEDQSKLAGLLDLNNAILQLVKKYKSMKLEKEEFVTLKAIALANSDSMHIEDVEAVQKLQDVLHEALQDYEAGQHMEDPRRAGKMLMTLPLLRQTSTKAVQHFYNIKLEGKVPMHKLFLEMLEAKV
# Chain of Transcriptional activator Myb (Homo sapiens) (P10242 whole entry, looked up): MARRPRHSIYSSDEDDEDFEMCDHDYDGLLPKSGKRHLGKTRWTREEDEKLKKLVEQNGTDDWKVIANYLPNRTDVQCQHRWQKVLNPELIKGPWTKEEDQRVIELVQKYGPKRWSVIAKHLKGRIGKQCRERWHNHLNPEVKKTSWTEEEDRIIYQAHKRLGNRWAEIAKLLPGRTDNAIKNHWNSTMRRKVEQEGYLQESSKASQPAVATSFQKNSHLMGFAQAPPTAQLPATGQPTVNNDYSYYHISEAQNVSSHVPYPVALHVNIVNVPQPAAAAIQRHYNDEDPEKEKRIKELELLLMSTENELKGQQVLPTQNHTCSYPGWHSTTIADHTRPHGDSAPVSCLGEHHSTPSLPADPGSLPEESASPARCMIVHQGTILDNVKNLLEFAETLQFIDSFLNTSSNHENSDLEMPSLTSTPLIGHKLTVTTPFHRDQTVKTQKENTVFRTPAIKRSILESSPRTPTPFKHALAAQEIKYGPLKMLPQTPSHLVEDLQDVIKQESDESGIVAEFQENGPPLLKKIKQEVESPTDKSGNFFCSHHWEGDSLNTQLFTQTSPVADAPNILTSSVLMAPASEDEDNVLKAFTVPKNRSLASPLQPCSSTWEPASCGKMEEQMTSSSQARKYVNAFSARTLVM
# Chain of X-box-binding protein 1 (Homo sapiens) (P17861 whole entry, looked up): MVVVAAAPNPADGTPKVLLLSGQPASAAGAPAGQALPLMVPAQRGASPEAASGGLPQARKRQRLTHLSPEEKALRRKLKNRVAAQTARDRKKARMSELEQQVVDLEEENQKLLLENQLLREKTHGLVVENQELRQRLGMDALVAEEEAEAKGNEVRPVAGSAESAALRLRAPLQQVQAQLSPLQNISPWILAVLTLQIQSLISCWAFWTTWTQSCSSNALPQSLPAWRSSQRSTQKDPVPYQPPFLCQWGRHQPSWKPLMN
# Chain of Bile acid receptor (Homo sapiens) (Q96RI1 whole entry, looked up, the tested form may be a part): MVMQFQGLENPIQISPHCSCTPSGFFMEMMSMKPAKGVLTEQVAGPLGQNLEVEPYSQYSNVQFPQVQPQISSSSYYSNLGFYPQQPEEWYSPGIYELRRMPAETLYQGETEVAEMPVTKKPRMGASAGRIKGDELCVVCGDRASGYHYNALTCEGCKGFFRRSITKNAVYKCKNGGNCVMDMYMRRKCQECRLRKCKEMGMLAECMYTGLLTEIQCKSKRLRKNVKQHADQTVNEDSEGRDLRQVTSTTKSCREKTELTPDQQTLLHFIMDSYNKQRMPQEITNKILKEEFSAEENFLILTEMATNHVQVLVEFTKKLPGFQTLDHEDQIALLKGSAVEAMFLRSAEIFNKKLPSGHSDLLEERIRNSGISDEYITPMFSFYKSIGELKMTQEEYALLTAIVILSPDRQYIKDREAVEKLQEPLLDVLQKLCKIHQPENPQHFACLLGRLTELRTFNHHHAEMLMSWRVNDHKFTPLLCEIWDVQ
# Chain of Oxysterols receptor LXR-alpha (Homo sapiens) (Q13133 whole entry, looked up, the tested form may be a part): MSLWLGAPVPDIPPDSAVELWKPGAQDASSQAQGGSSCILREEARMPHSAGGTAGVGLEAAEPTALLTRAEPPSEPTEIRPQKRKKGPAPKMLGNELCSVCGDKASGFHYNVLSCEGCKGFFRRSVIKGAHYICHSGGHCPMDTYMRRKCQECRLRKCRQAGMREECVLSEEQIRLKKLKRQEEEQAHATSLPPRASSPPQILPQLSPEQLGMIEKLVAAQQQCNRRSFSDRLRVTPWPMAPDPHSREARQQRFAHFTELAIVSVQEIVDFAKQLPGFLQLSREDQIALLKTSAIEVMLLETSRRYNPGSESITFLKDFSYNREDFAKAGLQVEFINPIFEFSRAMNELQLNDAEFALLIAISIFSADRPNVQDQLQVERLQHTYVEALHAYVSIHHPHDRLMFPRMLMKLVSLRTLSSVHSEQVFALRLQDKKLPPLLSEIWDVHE
# Chain of Oxysterols receptor LXR-beta (Homo sapiens) (P55055 whole entry, looked up, the tested form may be a part): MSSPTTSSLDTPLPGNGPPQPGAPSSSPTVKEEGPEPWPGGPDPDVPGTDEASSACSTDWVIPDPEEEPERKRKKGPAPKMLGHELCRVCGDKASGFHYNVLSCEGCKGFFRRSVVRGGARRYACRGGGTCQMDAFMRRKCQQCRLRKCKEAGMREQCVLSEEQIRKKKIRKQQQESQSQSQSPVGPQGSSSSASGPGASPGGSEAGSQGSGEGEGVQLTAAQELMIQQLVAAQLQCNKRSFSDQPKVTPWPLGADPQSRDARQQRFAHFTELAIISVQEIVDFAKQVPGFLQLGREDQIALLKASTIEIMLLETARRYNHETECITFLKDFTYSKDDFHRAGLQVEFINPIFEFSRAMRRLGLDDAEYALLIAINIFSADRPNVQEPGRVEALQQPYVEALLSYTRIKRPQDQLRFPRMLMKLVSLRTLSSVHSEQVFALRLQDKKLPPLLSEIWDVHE
smiles,measurement,setting,value
CCCCNc1ccccc1,outcome,[1],inactive
same,outcome,[2],inactive
same,outcome,[3],inactive
same,outcome,[4],inactive
same,outcome,[5],inactive
same,outcome,[6],inactive
same,outcome,[7],inactive
same,outcome,[8],inactive
same,outcome,[9],inactive
same,outcome,[10],inactive
same,outcome,[11],inactive
same,outcome,[12],inactive
same,outcome,[13],inactive
same,outcome,[14],inactive
CN(C)Cc1ccccc1O,outcome,[1],inactive
same,outcome,[2],inactive
same,outcome,[3],inactive
same,outcome,[4],inactive
same,outcome,[5],inactive
same,outcome,[6],inactive
same,outcome,[7],inactive
same,outcome,[8],inactive
same,outcome,[15],inactive
same,outcome,[10],inactive
same,outcome,[11],inactive
same,outcome,[16],inactive
same,outcome,[17],inactive
same,outcome,[13],inactive
OCC(F)(F)C(F)(F)C(F)(F)C(F)F,outcome,[1],inactive
same,outcome,[2],inactive
same,outcome,[3],inactive
same,outcome,[4],inactive
same,outcome,[6],inactive
same,outcome,[18],inactive
same,outcome,[7],inactive
same,outcome,[8],inactive
same,outcome,[9],inactive
same,outcome,[15],inactive
same,outcome,[10],inactive
same,outcome,[11],inactive
same,outcome,[16],inactive
same,outcome,[12],inactive
same,outcome,[17],inactive
same,outcome,[13],inactive
O=S(=O)(OCC(F)F)C(F)(F)F,outcome,[1],inactive
same,outcome,[2],inactive
same,outcome,[3],inactive
same,outcome,[4],inactive
same,outcome,[6],inactive
same,outcome,[18],inactive
same,outcome,[7],inactive
same,outcome,[8],inactive
same,outcome,[9],inactive
same,outcome,[19],inactive
same,outcome,[15],inactive
same,outcome,[10],inactive
same,outcome,[11],inactive
same,outcome,[16],inactive
same,outcome,[17],inactive
same,outcome,[20],inactive
Cc1ccc(S(=O)(=O)NCl)cc1,outcome,[1],inactive
same,outcome,[2],inactive
same,outcome,[3],inactive
same,outcome,[6],inactive
same,outcome,[7],inactive
same,outcome,[9],inactive
same,outcome,[19],inactive
same,outcome,[15],inactive
same,outcome,[11],inactive
same,outcome,[12],inactive
same,outcome,[17],inactive
same,outcome,[14],inactive
C=C(C)C(=O)OCCC(F)(F)C(F)(F)C(F)(F)C(F)(F)C(F)(C(F)(F)F)C(F)(F)F,outcome,[1],inactive
same,outcome,[2],inactive
same,outcome,[3],inactive
same,outcome,[4],inactive
same,outcome,[5],inactive
same,AC50,[6],7.49 µM (active)
same,outcome,[7],inactive
same,outcome,[8],inactive
same,outcome,[15],inactive
same,outcome,[10],inactive
same,outcome,[11],inactive
same,outcome,[16],inactive
same,outcome,[17],inactive
same,outcome,[14],inactive
CCCCC(CC)COP(=O)(O)OCC(CC)CCCC (centres undefined),AC50,[1],42.7 µM (active)
same,outcome,[2],inactive
same,outcome,[3],inactive
same,AC50,[4],27.6 µM (active)
same,outcome,[5],inactive
same,outcome,[6],inactive
same,outcome,[7],inactive
same,outcome,[8],inactive
same,outcome,[19],inactive
same,outcome,[15],inactive
same,outcome,[10],inactive
same,outcome,[13],inactive
same,outcome,[14],inactive
CCO[Si](CCC(F)(F)C(F)(F)C(F)(F)C(F)(F)C(F)(F)C(F)(F)F)(OCC)OCC,outcome,[1],inactive
same,outcome,[2],inactive
same,outcome,[3],inactive
same,outcome,[4],inactive
same,outcome,[6],inactive
same,outcome,[18],inactive
same,outcome,[7],inactive
same,outcome,[9],inactive
same,outcome,[19],inactive
same,outcome,[15],inactive
same,outcome,[10],inactive
same,outcome,[11],inactive
same,outcome,[16],inactive
same,outcome,[12],inactive
same,outcome,[17],inactive
same,outcome,[13],inactive
same,outcome,[14],inactive
Cc1cc(C)cc(O)c1,outcome,[1],inactive
same,outcome,[2],inactive
same,outcome,[3],inactive
same,outcome,[4],inactive
same,outcome,[6],inactive
same,outcome,[18],inactive
same,outcome,[7],inactive
same,outcome,[8],inactive
same,outcome,[9],inactive
same,outcome,[19],inactive
same,outcome,[15],inactive
same,outcome,[11],inactive
same,outcome,[16],inactive
same,outcome,[12],inactive
same,outcome,[14],inactive
CC(C)OC(=O)c1ccccc1C(=O)OC(C)C,outcome,[1],inactive
same,outcome,[2],inactive
same,outcome,[3],inactive
same,AC50,[4],14.2 µM (active)
same,outcome,[5],inactive
same,AC50,[6],11.2 µM (active)
same,outcome,[7],inactive
same,outcome,[9],inactive
same,outcome,[15],inactive
same,outcome,[10],inactive
same,outcome,[17],inactive
same,outcome,[20],inactive
same,outcome,[14],inactive
